This is an account of results in PubChem BioAssay (NCI).

This is part of a sample that, as a whole, favours compounds with a hit. Of some 83,000 tested, about 20% had one in any assay.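 48-hour exposure, single concentration, 96-well plates; percent growth endpoint where 0 means no net growth. Active: below 10.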 The source made the active and inactive calls.

This experiment deals with MCF7 breast. Nature of the experiment: NCI-60 one-dose screen, 48 h (100 = growth as untreated, 0 = no growth, -100 = all killed). The note with it: 10 µM unless noted. As to the method:
Growth inhibition of the MCF7 human tumor cell line is measured as a screen for anti-cancer activity. Cells are grown in 96 well plates and exposed to the test compound for 48 hours. Compounds are tested at a single concentration, which is 10^-5 M for most compounds. The reported endpoint is percent growth (GI% or GIPRCNT), where numbers from 0 - 100% represent growth inhibition, and numbers from -100% - 0 represent cell death. For example, a value of 40 represents 60% growth inhibition. A value of 0 means no net growth occurred over the course of the experiment. A value of -40 indicates 40% of cells at the beginning of the experiment died by the end of the experiment. A value of -100 means all cells are dead at the end of the experiment.
NCI-60 Human Tumor Cell Lines Screen was performed using the standard one-dose NCI protocol, which is described in more detail at https://dtp.cancer.gov/discovery_development/nci-60/default.htm.
Compounds with GIPRCNT values below 10 were considered active. Activity score was based on GIPRCNT using the following formula: […]
Score is 0 for GIPRCNT values of 100 or above, 50 for GIPRCNT values of 0, and 100 for GIPRCNT values of -100.
As to `Clc1ccc(/C=C/c2cc(N3CCOCC3)c3cc(Cl)c(Cl)cc3n2)cc1`, the growth was 91.7% (inactive).
As for `CN(N)c1nc2sc3c(c2c(=O)[nH]1)CCCC3`, the growth was 83.4% (inactive).
As for `NS(=O)(=O)c1ccc(CCN2C(=O)/C(=C\c3ccc(Cl)cc3)C=C2c2ccc3ccccc3c2)cc1`, the figure is 90.6% (inactive); as for `COc1cc2ncnc(Nc3ccc(F)c(Cl)c3)c2cc1NC(=O)/C=C/CN1CCCCC1`, -53.7% (active).
For `C[C@@H](NC(=O)c1ncnc(N)c1Cl)c1ncc(C(=O)Nc2cc(C(F)(F)F)c(Cl)cn2)s1`, the growth was 96.2% (inactive).
The figure for `CCCCCC(=O)OCc1ccc(Cl)c(Cl)c1` is 93.9% (inactive); for `N#Cc1ccc(-n2nnc3ccccc32)cc1C#N` it is 82% (inactive); for `CC(N)C(Cc1ccc(Cl)cc1)c1ccc(Cl)cc1` (stereo not given) it is 91.1% (inactive).
As for `C=CC(=O)N(C)[C@H]1C[C@H]2OC(C)(C1OC)n1c3ccccc3c3c4c(c5c6ccccc6n2c5c31)C(=O)NC4` (stereo not given in full), the figure is 12.5% (inactive); as for `NC1=Nc2cc(OCCCN3Cc4ccccc4C3)c(OCC3CC3)cc2C12CCCC2`, 47.5% (inactive); as for `COc1ccc2c(CCC(c3ccccc3)c3ccccc3)c3[n+](cc2c1OC)CCc1cc2c(cc1-3)OCO2`, 9.86% (active).
As for `O=c1sn(-c2cccc3ccccc23)c(=O)n1Cc1ccccc1`, the figure is 103% (inactive).
As to `C=CC(=O)N1CCC(Oc2cc3c(Nc4ccc(Cl)c(Cl)c4F)ncnc3cc2OC)CC1`, the growth was 26.8% (inactive).
As for `CCn1c(-c2nonc2N)nc2c(C#CC(C)(C)O)ncc(OC[C@H]3CCCNC3)c21`, the figure is 15.6% (inactive).
As for `COC(=O)[C@H](C)NC(=O)[C@@H](OC)[C@@H]1Cc2cc3cc(OC4CC(OC5CC(O)C(O)C(C)O5)C(O)C(C)O4)c(C)c(O)c3c(O)c2C(=O)[C@H]1OC1CC(OC2CC(OC3CC(C)(O)C(O)C(C)O3)C(O)C(C)O2)C(O)C(C)O1` (stereo not given in full), the figure is 8.55% (active); as for `COc1ccc2nc3cc(Cl)ccc3c(Nc3ccc(N(C)C)cc3)c2c1`, 83.5% (inactive).
Take `FC(F)(F)c1ccc(CNc2ccc(Cc3c[nH]c4ncc(Cl)cc34)cn2)cn1`: the growth was 13.6% (inactive).
The figure for `CC(C)C1CCC(C)C(C2(C#N)C(N)=NC(N)=C2C#N)C1=O` (stereo not given) is 92.6% (inactive).
Regarding `CNC(=O)c1cc(COc2nnc(Nc3ccc(Cl)cc3)c3ccoc23)ccn1`, the growth was 48.1% (inactive).
As for `CC(=O)CC1CCCC1c1ccc2ccccc2c1` (stereo not given), the figure is 95.9% (inactive).
As for `CN(C)C1CCN(C(=O)c2ccc(NC(=O)Nc3ccc(-c4nc(N5CCOCC5)nc(N5CCOCC5)n4)cc3)cc2)CC1`, the figure is 3.87% [2.5 µM] (active); as for `CS(=O)(=O)CCNCc1ccc(-c2ccc3ncnc(Nc4ccc(OCc5cccc(F)c5)c(Cl)c4)c3c2)o1`, -39.3% (active); as for `Cc1cc(C2(c3ccc(O)c(C)c3)OS(=O)(=O)c3ccccc32)ccc1O`, 101% (inactive).
Turning to `CC(=Nc1ccccc1)C1=C(O)C(Cc2ccccc2)NC1=O` (stereo not given), the growth was 9.54% (active).
As for `COc1cc2nccc(Oc3ccc(NC(=O)Nc4cc(C)on4)c(Cl)c3)c2cc1OC`, the figure is 22.8% (inactive).
As for `Cc1ccc2oc(=O)cc(-c3cc(-c4cc5ccccc5oc4=O)nc(N)c3C#N)c2c1`, the figure is 78.1% (inactive); as for `CCC1(/C=N/NC(N)=S)NC(=O)NC1=O` (stereo not given), 97.7% (inactive); as for `Cn1cc(-c2ncnc3ccc(-c4cnc(Cl)c(NS(C)(=O)=O)c4)cc23)c2ccccc21`, 7.57% (active).
The figure for `CC(C)(C)OC(=O)N1CCC(O)[C@@H](O[Si](c2ccccc2)(c2ccccc2)C(C)(C)C)[C@H]1/C=C/c1ccccc1` (stereo not given in full) is 36.6% (inactive); for `Nc1nc(=S)c2ncn(C3OC(COC(=O)c4ccc(Cl)cc4)C(OC(=O)c4ccc(Cl)cc4)C3OC(=O)c3ccc(Cl)cc3)c2[nH]1` (stereo not given) it is 59.8% (inactive); for `Cn1cc(-c2ccc(F)c(C(F)(F)F)c2)nc1C1CCN(c2ncnc3[nH]ncc23)CC1` it is 61.4% (inactive).
`CO[C@@H](C(=O)N1Cc2[nH]nc(NC(=O)c3ccc(N4CCN(C)CC4)cc3)c2C1)c1ccccc1`: the growth was 17.7% (inactive).
As for `C/C=C/C=N/NC(=S)Nc1ccccc1`, the figure is 86% (inactive); as for `C=CC(=O)Nc1cccc(Nc2nc(Nc3ccc(N4CCN(C(C)=O)CC4)cc3OC)ncc2C(F)(F)F)c1`, 4.41% (active).
The figure for `CCCCCCCCCNCCCCCCCCC` is 13.4% (inactive); for `O=C(NO)c1ccc(Cn2c(=O)n(CCc3ccccc3)c(=O)c3ccccc32)cc1` it is 27.9% (inactive); for `COc1cnc2c(c1)C(=O)c1c-2n(CCCN2CCOCC2)c(=O)c2cc(Cl)ccc12` it is 10.4% (inactive).
As for `CCCCCCCC(=O)SCC/C=C/[C@@H]1CC(=O)NCc2cccc(n2)C2=N[C@@](C)(CS2)C(=O)N[C@@H](C(C)C)C(=O)O1`, the figure is 15.5% (inactive); as for `O=C(NC[C@H](O)CO)c1ccncc1Nc1ccc(I)cc1F`, 49.1% (inactive).
`c1cc[n+](Cc2c3ccccc3cc3c2ccc2ccccc23)cc1`: the growth is 31.9% (inactive).
